Source: PubChem (several laboratories)
MLLE-PAM2 inh: inhibitors of PABP1 MLLE–PAM2 peptide binding, primary screen, biochemical, fluorescence polarization, FITC-PAM2, GST-MLLE; hit rate 0.36% among 360,000; inhibition, % at 20 µM; Polyadenylate-binding protein 1 (Homo sapiens), P11940; in the data active means inhibition above about 35%, passing the limit was not always enough;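 further: plate controls were DMSO wells with GST-MLLE for no effect and wells lacking GST-MLLE protein for full effect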
Target sequence (P11940 whole entry, looked up): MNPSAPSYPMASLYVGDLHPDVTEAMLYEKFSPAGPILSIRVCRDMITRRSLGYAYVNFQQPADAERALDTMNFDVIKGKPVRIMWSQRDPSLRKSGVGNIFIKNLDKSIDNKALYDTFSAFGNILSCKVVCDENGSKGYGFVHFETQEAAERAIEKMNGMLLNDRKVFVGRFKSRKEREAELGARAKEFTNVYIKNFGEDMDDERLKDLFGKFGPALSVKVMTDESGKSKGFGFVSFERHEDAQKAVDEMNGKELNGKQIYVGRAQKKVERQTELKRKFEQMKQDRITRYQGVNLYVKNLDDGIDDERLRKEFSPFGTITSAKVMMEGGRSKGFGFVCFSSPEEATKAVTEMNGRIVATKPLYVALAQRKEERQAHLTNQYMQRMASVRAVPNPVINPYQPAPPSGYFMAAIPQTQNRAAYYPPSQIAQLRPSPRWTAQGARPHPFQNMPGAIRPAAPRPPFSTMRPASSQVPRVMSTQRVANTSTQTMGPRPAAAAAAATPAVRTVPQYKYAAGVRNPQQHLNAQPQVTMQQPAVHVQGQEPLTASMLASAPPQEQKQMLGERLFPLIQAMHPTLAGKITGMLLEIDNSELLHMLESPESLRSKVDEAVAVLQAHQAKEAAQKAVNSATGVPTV
eIF4H inh: human eIF4H binding inhibitors, primary screen, translation initiation inhibitor project, biochemical, uHTS, fluorescence polarization; Eukaryotic translation initiation factor 4H (Homo sapiens), Q15056; eIF4H fluorescence polarization binding assay; inhibition, % at 35 µM; hit rate 0.94% among 290,000;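 further: calls also rest on retests at 20 µM and on dose response follow-up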
Efflux pump inh: inhibitors of Candida efflux pumps in yeast, primary screen, S. cerevisiae, Nile Red, multiplex. S. cerevisiae Candida pump triplex. inhibition, % at 10 µM. hit rate 0.44% among 330,000;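 active means plate passing quality check with inhibition over a set limit, or well fluorescence over plate mean plus 4 SD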;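 further: Nile Red retained in pooled yeast measured as flow cytometry median fluorescence; 0% = buffer negative control and 100% = Enniatin B positive control; higher means more Nile Red kept so more efflux inhibition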
PABP polyA inh: PABP poly(A) RNA binding inhibitors, primary screen, biochemical, fluorescence polarization, uHTS; Polyadenylate-binding protein 1 (Homo sapiens), P11940; inhibition, % at 35 µM; hit rate 1% among 290,000;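 further: calls also rest on retests at 20 µM and on dose response follow-up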
ALR H2O2 inh: inhibitors of human ALR sulfhydryl oxidase, primary screen, biochemical, H2O2 detection, HRP-luminol luminescence, single point; FAD-linked sulfhydryl oxidase ALR (Homo sapiens), P55789; purified ALR, DTT oxidation; inhibition, % (test concentration not listed); hit rate 3.8% among 290,000; AID 485317, 2010;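 active means mean replicate inhibition above about 79%, with every replicate also reaching it, limit read from the data; inconclusive means only one of the two criteria met; inactive means mean below limit and not every replicate reaching it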
UBC9 SUMO inh: inhibitors of in vitro SUMOylation cascade, primary screen, biochemical, HTRF, uHTS; SUMO-conjugating enzyme UBC9 (Homo sapiens), P63279; HTRF SUMOylation assay, SAE1/SAE2 + UBC9; inhibition, % at 35 µM; hit rate 0.36% among 290,000; AID 2006, 2009; in the data active means inhibition above about 50%, passing the limit was not always enough; inconclusive means no clear call, values can overlap the other calls
* = called active by the depositor; ? = inconclusive; . = no result given; + = active, no number. Sampled rows, rich in hits. Any-hit rate of the full collection: about 4.7%. Unless noted, how the calls were made is not given here.

SMILES | MLLE-PAM2 inh | eIF4H inh | Efflux pump inh | PABP polyA inh | ALR H2O2 inh | UBC9 SUMO inh
O=C(CN1C(=O)CCC1=O)Nc1nc(-c2nc3ccccc3s2)cs1 | -2 | 3 | 0 | -16 | 95* | 20
Cc1ccc(S(=O)(=O)NC(=O)c2cc(C)n(-c3ccc(N(C)C)cc3)c2C)cc1 | 1 | -9 | 0 | -5 | 95* | -11
CCCN(CC(=O)Nc1ccccc1C)C(=O)COC(=O)CSc1ccc([N+](=O)[O-])cc1 | 40* | . | 0 | . | -43 | .
Cc1ccc(C(=O)C2CC2)c(C)c1 | 11 | . | . | . | . | .
COc1ccc(C(=O)CC(=O)C(=O)Nc2cccc(F)c2)cc1 | -4 | 15 | 1 | 14 | 80* | 7
COc1ccc(N(C)S(=O)(=O)c2cccc(C(=O)Nc3nc(C)c(C(C)=O)s3)c2)cc1 | 22 | . | 0 | . | 99* | .
O=C(NCc1cccnc1)c1cccn2c(=O)c3sccc3nc12 | 1 | -2 | 0 | 1 | -2 | 30
Cc1n[nH]c(=S)n1-c1cccc(Cl)c1 | -11 | -4 | -1 | -6 | 94* | 12
CC(C)Oc1ccc(-c2nn(-c3ccccc3)cc2/C=c2\sc3ncnn3c2=O)cc1 | . | ? | 0.9* | ? | 39 | 13
CCc1cccc(C)c1NC(=O)c1cc(=O)[nH]c2ccc(S(=O)(=O)N3CCOCC3)cc12 | -100 | . | 0 | . | -2 | .
O=C(CCCCCNc1nc(=S)[nH]c2ccccc12)NCCc1ccc(Cl)cc1 | -113 | -11 | 0 | 10 | 1 | 10
Cc1cc(C)nc(NS(=O)(=O)c2ccc(NC(=O)c3ccc(O)cc3O)cc2)n1 | -1 | 0 | 0 | 86 | 99* | 5
Cc1cc(SCC(=O)c2ccc(O)c(O)c2)n2nc(C)c(-c3ccccc3)c2n1 | -15 | -3 | 0 | -7 | 96* | 6
C=CCNc1ncnc2c1ncn2[C@H]1CN(Cc2ccccc2)C[C@@H](COC(C)=O)O1 | 11 | . | . | . | . | .
COc1ccc(SC[C@H](Cc2ccccc2)N2CC[C@@H](C)CCC2=O)cc1 | 6 | . | 0 | . | -25 | .
CCn1c(-c2ccccc2)csc1=Nc1ccc(O)cc1 | 4 | -4 | 0 | 1 | 99* | 0
CSc1nsc(SCC(=O)NCc2ccc(C)cc2)n1 | 6 | -3 | 0 | -4 | -7 | 13
COc1c(-c2ccc(O)c(O)c2)oc2cc(O)cc(O)c2c1=O | -16 | 6 | 0 | 17 | 98* | 4
Cc1ccc(CSCCNS(=O)(=O)c2ccccc2)cc1 | 8 | 50* | 0 | 121* | . | -14
Cc1cc(C)n(CC2CC(=O)N(c3ccc(C)c(Cl)c3)C2=O)n1 (stereo not given) | 13 | ? | 0 | 100* | . | 5
COC(=O)c1ccc(CNC(=O)Cn2cnc3c(SC)nc(N)nc32)cc1 | 6 | . | 0 | . | . | .
COc1cc(/C=C(\C#N)C(=O)N2CCOCC2)cc(Br)c1O | -23 | -6 | 0 | -4 | 47 | -8
Cn1ncc(Cl)c1C(=O)NC1CCCC1 | 0 | 43 | 0 | 2 | -4 | 4
N#Cc1cnc(SCCc2ccccc2)nc1N | -56 | 1 | 0 | 17 | -2 | -3
CN1C(=O)/C(=C\c2ccccc2F)Sc2ccc(C(=O)NC3CCN(Cc4ccccc4)CC3)cc21 | 10 | -11 | 0 | -10 | 2 | 12
SMILES | MLLE-PAM2 inh | eIF4H inh | Efflux pump inh | PABP polyA inh | ALR H2O2 inh | UBC9 SUMO inh
COc1ccc(CCNC(=O)c2sc(=S)n(C)c2N)cc1 | 43* | -5 | 0 | 8 | 4 | -21
O=C(Nc1cccc(N=Cc2cc(Br)cc(Br)c2O)c1)c1ccco1 | -8 | ? | 0 | + | 3 | 78
CCC1c2ccc(C)n2CCN1C(=O)Nc1ccc(F)cc1 (stereo not given) | 0 | 113* | 0 | 109* | -2 | 20
COc1ccc(/C=N/NC2=NCCCCC2)cc1 | 6 | -23 | 0 | 28 | -8 | 14
Nc1nc(-c2ccccc2)c(CCCNc2ccccc2)c(=O)[nH]1 | 4 | . | . | . | . | .
CNC(=O)c1cc(C(=O)c2ccc(F)cc2C(F)(F)F)c[nH]1 | 15 | -5 | 0 | -11 | 2 | 19
COc1cccc(CN(C)CCCn2ccc(NC(=O)OCc3ccccc3)nc2=O)c1 | 7 | . | . | . | . | .
COc1ccc(N2CCN(Cc3nc(N)nc(N4CCCc5ccccc54)n3)CC2)cc1 | -8 | 4 | 0 | 0 | 87* | 9
O=C(Oc1ccccc1N1C(=O)C2CCCCC2C1=O)c1ccccc1F (stereo not given) | 9 | + | 0 | 87 | 0 | 15
Cn1c(CCNC(=O)c2ccccc2Cl)n[nH]c1=S | 3 | 15 | 0 | 8 | 96* | 0
CNC(=S)SCCOc1ccccc1 | 36* | -19 | 0 | -1 | 47 | 7
COc1ccc(C(=O)NCCN2CCOCC2)cc1S(=O)(=O)Nc1ccc(C)cc1 | -1 | . | 0 | . | 1 | .
N=C1/C(=C/c2ccc(-c3cccc(C(=O)O)c3)o2)C(=O)N=C2SC(CC(=O)N3CCOCC3)=NN12 | -8 | 62* | 0 | 58* | 8 | 24
COC(=O)c1c(NC(=O)c2ccc(C)o2)sc2c1CCCCC2 | 37* | 10 | . | 7 | . | 8
COC(=O)/C(=N/Nc1ccccc1C)N1CCCc2ccccc21 | 6 | -4 | 0 | -1 | 98* | -3
CN(C)CCOc1ccc(-c2c(-c3ccsc3)sc3ccccc23)cc1 | -20 | . | 0 | . | -16 | .
N#CC(c1nc2ccccc2nc1N1CCCCC1)S(=O)(=O)c1ccc(Cl)cc1 (stereo not given) | . | 116 | . | 77 | . | 75*
COc1ccc(CCNC(=O)COc2ncnc3ccccc23)cc1OC | 8 | 5 | 0 | 14 | -1 | 6
Cc1ccnc(NC(=O)CCC(=O)N(CC(=O)NCCc2ccccc2)c2ccccc2F)c1 | -16 | 6 | 0 | 6 | -7 | -6
COc1cccc2cc(C(=O)NCC3CCCO3)c(=O)oc12 (stereo not given) | -1 | -12 | 0 | -11 | . | 21
c1cn(CCCNC2CCCCCCC2)cn1 | 5 | . | 0 | . | -10 | .
O=C(O)c1cc(-c2ccco2)nn1-c1cccc(Cl)c1 | -22 | 83 | 0 | 9.1* | . | 49
